The supplement of paper PMC12067093, “Discovery and optimisation of a covalent ligand for TRIM25 and its application to targeted protein ubiquitination” (Chemical Science, 2025)
Targets with the largest changes are over-represented here; the source holds about 21,000 in all.

Compound: Cc1cc(ccc1-c1ccccc1)C(=O)N1CCCN(CC1)C(=O)CCl [compound 10]
Experiment: probe-labelled cysteine peptide fold change vs DMSO (competition) (log2 fold change); higher = less target engagement (more negative = stronger competition)
Conditions: THP-1, incubation time: 4 h
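Also: competitive profiling in live THP-1 cells: cysteine peptides tagged with an iodoacetamide desthiobiotin (IA-DTB) probe, intensity after compound treatment relative to DMSO-treated cells.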

Chain of UniProt Q9H9A6 (Q9H9A6 whole entry, looked up): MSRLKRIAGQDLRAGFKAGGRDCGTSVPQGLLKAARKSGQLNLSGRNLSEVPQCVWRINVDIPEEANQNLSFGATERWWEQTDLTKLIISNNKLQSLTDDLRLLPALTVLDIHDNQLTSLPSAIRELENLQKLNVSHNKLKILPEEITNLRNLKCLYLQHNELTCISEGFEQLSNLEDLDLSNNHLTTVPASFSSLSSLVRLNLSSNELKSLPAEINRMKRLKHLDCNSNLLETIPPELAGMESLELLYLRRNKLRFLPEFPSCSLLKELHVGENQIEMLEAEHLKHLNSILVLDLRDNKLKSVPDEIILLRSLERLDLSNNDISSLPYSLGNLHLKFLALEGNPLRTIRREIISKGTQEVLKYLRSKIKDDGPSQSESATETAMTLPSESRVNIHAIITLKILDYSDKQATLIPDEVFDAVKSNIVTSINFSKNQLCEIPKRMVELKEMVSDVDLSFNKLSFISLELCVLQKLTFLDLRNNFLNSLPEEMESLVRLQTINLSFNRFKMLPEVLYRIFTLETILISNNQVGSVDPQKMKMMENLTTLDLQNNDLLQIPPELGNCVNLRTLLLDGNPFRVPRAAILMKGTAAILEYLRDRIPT
Chain of UniProt P56192 (P56192 whole entry, looked up): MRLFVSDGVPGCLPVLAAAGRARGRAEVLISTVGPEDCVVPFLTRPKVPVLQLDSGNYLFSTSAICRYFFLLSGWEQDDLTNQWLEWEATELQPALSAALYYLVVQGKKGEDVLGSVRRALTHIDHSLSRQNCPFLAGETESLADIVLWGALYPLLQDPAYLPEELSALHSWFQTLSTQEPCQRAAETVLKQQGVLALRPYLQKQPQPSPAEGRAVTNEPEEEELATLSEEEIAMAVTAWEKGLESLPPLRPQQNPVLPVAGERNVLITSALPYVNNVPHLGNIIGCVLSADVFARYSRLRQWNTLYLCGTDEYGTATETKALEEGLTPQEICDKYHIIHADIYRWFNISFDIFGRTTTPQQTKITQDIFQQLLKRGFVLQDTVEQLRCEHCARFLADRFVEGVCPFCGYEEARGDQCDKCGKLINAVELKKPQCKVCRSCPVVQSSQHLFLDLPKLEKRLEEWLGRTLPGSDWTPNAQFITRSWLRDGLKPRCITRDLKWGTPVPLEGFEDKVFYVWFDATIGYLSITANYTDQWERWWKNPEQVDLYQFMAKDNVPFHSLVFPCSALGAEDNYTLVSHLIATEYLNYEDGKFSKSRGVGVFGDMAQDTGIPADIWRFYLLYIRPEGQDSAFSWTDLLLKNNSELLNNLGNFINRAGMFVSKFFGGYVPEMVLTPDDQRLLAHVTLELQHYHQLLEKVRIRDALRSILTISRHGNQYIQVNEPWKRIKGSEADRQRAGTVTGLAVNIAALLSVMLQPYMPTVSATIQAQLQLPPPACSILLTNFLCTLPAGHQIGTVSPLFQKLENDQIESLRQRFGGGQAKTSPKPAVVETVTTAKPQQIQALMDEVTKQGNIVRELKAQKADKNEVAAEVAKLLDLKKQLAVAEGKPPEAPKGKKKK
Chain of UniProt P53667 (P53667 whole entry, looked up): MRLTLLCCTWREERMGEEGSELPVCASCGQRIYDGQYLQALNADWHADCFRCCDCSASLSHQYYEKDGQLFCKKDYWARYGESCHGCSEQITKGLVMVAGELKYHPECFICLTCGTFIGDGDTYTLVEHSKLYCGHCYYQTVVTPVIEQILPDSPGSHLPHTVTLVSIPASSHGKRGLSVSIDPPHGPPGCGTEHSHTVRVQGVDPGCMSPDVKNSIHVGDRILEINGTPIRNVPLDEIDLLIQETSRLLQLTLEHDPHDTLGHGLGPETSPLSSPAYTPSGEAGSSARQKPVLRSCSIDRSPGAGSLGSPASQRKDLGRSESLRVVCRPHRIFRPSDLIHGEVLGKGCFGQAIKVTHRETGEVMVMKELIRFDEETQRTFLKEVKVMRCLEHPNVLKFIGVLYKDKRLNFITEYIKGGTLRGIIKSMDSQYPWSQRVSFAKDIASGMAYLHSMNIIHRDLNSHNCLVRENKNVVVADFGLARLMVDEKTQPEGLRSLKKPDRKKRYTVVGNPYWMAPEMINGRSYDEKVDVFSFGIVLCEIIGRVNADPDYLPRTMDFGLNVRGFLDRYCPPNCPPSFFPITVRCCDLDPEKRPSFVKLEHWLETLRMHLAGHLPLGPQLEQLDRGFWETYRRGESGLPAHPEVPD
Chain of UniProt Q6UB35 (Q6UB35 whole entry, looked up): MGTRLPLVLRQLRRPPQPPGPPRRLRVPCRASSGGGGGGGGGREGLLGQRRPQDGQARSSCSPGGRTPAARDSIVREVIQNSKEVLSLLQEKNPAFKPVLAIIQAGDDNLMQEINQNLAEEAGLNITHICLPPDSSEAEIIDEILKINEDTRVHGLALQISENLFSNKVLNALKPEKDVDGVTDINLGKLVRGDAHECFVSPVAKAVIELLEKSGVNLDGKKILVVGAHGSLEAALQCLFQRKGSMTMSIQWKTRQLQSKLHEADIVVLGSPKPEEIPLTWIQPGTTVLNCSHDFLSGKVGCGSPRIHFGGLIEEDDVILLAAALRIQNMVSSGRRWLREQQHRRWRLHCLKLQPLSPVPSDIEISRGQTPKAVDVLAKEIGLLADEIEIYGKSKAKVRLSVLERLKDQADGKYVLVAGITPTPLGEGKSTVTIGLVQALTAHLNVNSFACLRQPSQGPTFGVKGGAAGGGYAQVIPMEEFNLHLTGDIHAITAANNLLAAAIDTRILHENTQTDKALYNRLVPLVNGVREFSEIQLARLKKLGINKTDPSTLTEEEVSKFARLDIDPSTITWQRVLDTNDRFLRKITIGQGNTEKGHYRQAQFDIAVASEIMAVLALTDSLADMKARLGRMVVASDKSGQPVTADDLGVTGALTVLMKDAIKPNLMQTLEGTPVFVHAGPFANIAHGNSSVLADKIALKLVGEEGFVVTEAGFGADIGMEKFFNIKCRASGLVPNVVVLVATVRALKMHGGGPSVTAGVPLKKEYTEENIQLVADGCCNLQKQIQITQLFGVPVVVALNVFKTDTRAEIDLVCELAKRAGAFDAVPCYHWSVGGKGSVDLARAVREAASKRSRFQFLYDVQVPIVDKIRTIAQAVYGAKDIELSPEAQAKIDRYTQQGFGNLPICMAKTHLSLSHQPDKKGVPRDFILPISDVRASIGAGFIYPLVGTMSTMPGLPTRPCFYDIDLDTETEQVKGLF
Chain of UniProt P22033 (P22033 whole entry, looked up): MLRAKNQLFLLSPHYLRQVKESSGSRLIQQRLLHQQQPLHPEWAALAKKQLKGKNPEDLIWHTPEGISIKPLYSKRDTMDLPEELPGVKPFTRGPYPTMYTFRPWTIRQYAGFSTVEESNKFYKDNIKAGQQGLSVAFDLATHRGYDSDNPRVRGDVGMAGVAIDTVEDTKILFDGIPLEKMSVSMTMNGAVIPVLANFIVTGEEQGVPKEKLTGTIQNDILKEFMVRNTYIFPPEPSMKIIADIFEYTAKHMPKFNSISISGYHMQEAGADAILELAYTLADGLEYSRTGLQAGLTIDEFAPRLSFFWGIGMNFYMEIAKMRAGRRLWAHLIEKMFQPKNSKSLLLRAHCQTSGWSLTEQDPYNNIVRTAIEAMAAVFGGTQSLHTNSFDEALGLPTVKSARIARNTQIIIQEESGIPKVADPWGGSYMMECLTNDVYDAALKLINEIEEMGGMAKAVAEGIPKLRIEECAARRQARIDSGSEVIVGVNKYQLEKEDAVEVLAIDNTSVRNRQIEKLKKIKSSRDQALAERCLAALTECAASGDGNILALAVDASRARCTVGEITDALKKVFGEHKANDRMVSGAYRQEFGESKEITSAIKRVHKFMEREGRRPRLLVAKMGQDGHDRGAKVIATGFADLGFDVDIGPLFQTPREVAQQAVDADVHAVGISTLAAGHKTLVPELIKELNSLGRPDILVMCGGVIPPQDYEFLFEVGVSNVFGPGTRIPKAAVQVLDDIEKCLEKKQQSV
Chain of UniProt Q8IV50 (Q8IV50 whole entry): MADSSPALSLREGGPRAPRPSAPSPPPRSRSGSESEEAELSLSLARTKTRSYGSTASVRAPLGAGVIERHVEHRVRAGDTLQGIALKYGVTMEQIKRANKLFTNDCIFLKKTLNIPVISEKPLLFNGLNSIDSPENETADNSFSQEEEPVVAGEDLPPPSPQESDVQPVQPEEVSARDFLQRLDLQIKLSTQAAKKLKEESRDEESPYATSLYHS
Chain of UniProt P25205 (P25205 whole entry, looked up): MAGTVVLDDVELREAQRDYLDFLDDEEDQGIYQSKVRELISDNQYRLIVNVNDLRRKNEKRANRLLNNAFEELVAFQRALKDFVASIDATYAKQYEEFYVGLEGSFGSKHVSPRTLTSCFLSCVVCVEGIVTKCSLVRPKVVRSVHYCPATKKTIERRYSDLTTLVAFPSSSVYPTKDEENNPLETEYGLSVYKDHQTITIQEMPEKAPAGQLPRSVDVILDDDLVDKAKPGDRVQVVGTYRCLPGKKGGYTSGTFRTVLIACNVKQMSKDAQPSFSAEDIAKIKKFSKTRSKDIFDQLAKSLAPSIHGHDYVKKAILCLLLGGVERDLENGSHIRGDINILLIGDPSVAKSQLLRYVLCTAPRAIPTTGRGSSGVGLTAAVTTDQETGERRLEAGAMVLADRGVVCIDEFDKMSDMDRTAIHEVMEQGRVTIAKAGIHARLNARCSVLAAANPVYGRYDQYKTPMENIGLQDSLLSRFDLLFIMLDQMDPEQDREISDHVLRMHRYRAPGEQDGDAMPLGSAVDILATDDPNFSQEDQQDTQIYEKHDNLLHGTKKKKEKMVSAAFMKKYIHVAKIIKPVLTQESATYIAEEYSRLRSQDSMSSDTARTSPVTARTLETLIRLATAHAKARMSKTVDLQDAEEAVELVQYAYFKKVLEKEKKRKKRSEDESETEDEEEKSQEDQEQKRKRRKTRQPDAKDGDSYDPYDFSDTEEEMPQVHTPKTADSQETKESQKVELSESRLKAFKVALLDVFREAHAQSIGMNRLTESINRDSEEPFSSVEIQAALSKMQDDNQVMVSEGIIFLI

Target	probe-labelled cysteine peptide fold change (10 µM)	probe-labelled cysteine peptide fold change (50 µM)
MED1_Q15648_135_VAHHGENPVSCPELVQQLR (UniProt Q15648)	-0.0375	-0.395
MYH9_P35579_789_ITDVIIGFQACCR (UniProt P35579)	-0.109	-0.0345
MPI_P34949_289_GDCVECMACSDNTVR (UniProt P34949)	0.0622	-0.0489
MFSD14A_Q96MC6_465_HCGSHSHPHNTQAPGEAK (UniProt Q96MC6)	-0.39	-1.11
MED13_Q9UHV7_681_NQCLSAIASDAEQEPK (UniProt Q9UHV7)	0.327	0.0925
MCM2_P49736_223_ISDMCK (UniProt P49736)	-0.124	-0.178
LIG3_P49916_929_KAADETLCQTK (UniProt P49916)	-0.152	-1.24
MTMR6_Q9Y217_214_CLEDEHLLQAISK (UniProt Q9Y217)	-0.103	-0.217
MARS_P56192_309_QWNTLYLCGTDEYGTATETK (UniProt P56192)	-0.0161	0.0949
MYCBP2_O75592_3263_QAHPGCGR (UniProt O75592)	0.0855	0.00399
MDN1_Q9NU22_3308_MDRLDNLTCHLLK (UniProt Q9NU22)	-0.00667	-0.264
LIMK1_P53667_84_YGESCHGCSEQITK (UniProt P53667)	0.0187	-0.262
MTHFD1L_Q6UB35_906_YTQQGFGNLPICMAK (UniProt Q6UB35)	-0.063	-0.0614
MAPK9_P45984_222_GCVIFQGTDHIDQWNK (UniProt P45984)	-0.0703	0.0724
MYH9_P35579_988_KLEEEQIILEDQNCK (UniProt P35579)	-0.0561	-0.0225
MRPS30_Q9NP92_393_NICWGTQSK (UniProt Q9NP92)	-0.226	-0.187
MYCBP2_O75592_4318_QVFKEEEEAIKVDLHEGCGR (UniProt O75592)	-0.166	-0.439

Target	probe-labelled cysteine peptide fold change (10 µM)	probe-labelled cysteine peptide fold change (50 µM)
LIMS3_P0CW19-2_136_YCEHDFQMLFAPCCHQCGEFIIGR<|>LIMS1_P48059_74_YCEHDFQMLFAPCCHQCGEFIIGR (UniProt P48059+P0CW19)	0.212	0.138
LUC7L3_O95232_40+43_YYLCGFCPAELFTNTR (UniProt O95232)	0.232	-0.733
MUT_P22033_560_CTVGEITDALK (UniProt P22033)	0.0307	0.0797
MTHFD1_P11586_236_GEWIKPGAIVIDCGINYVPDDK (UniProt P11586)	0.183	0.298
MCM2_P49736_406_DAILLADLVDSCK (UniProt P49736)	-0.0605	0.3
LUC7L3_O95232_58_SDLGPCEK (UniProt O95232)	-0.112	-0.363
MATR3_P43243_230_CRDDSFFGETSHNYHK (UniProt P43243)	0.00308	-0.311
LYSMD2_Q8IV50_106_LFTNDCIFLK (UniProt Q8IV50)	-0.192	-1.77
MAPK9_P45984_177_TACTNFMMTPYVVTR (UniProt P45984)	-0.494	-1.64
MPP1_Q00013_454_KLQEAFDQACSSPQWVPVSWVY (UniProt Q00013)	-0.0366	-0.104
MCM3_P25205_119+123+126_TLTSCFLSCVVCVEGIVTK (UniProt P25205)	-0.0216	-1.13
LRRC40_Q9H9A6_227_HLDCNSNLLETIPPELAGMESLELLYLRR (UniProt Q9H9A6)	-0.229	-0.459
MYADM_Q96S97_279_SRDVSCSR (UniProt Q96S97)	1.07	1.22
MSTO1_Q9BUK6_347_LCSSPVSMVHLADMLSFCGK (UniProt Q9BUK6)	0.0999	0.248
MCCC2_Q9HCC0_267_AATGEEVSAEDLGGADLHCRK (UniProt Q9HCC0)	-0.591	-1.49
MAP1S_Q66K74_435+440_VLFPGCTPPACLLDGLVR (UniProt Q66K74)	-0.0708	-0.133
MGAT2_Q10469_378_IFHAGDCGMHHK (UniProt Q10469)	-0.125	-0.149
